Reference: PubChem BioAssay AID1565 (Sanford-Burnham Center for Chemical Genomics, 2009)
Among all 290,000 compounds or so, about 3,200 (1.1%) were called active. The sample holds actives, similar compounds and a random draw of the others, so the mix is not that of the screen. Cut-off read from the data, not from the text of the source: active = inhibition above about 60%; inactive = the rest.

The compounds below were run against Phosphoethanolamine/phosphocholine phosphatase (Homo sapiens) (UniProt Q8TCT1) (assay: PubChem AID 1565). Conditions: recombinant PHOSPHO1, absorbance phosphatase assay; at 13.3 µM; stronger effect = higher value.
Phosphoethanolamine/phosphocholine phosphatase (Homo sapiens), sequence (Q8TCT1 whole entry, looked up): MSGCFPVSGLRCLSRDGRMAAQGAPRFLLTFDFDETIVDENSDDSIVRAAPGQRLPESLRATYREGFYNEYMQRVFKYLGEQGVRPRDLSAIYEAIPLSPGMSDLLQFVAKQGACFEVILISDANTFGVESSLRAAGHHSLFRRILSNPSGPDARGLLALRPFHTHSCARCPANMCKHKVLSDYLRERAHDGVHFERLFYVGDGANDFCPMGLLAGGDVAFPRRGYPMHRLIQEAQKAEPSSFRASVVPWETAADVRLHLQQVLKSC

Row | SMILES | inhibition
1 | CCCCn1c(=S)[nH]c2ccccc2c1=O | -12.1% (inactive)
2 | FC(F)(F)c1cccc(Cc2noc(CN3CCC(N4CCCCC4)CC3)n2)c1 | 51.8% (inactive)
3 | CSCCC(NC(=O)c1ccco1)C(=O)OCC(=O)Nc1ncc(Cl)c(C)c1Cl (configuration not stated) | 63.8% (active)
4 | C/C(=C\c1ccccc1)C1NC(=O)c2c(sc3c2CCCC3)N1 (configuration not stated) | 12.2% (inactive)
5 | CCOC(=O)c1c(C)n(C)c2ccc(OC)c(NC(=O)CN3CCC4(CC3)OCCO4)c12 | 96.8% (active)
6 | Cc1cccc(N(C)C(=O)c2cc(S(=O)(=O)N3CCCCC3)c[nH]2)c1 | 25.4% (inactive)
7 | Cc1ccc(C(=O)Nc2nnc(-c3cccs3)s2)cc1C | 60.1% (active)
8 | COCC1CCN(C(=O)c2ccc3oc(Cc4ccccc4)nc3c2)C1 (configuration not stated) | 27.6% (inactive)
9 | Cc1cccc(NC(=O)c2cccc(C(=O)Nc3cccc(C)c3C)n2)c1C | 14.9% (inactive)
10 | Cc1ccc(NC(=O)N2CCC(O)(c3cccnc3)CC2)cc1 | 1% (inactive)
11 | Cc1sc2ncn(CC(=O)NCCCC(=O)N3CCN(c4ccccc4F)CC3)c(=O)c2c1C | 2.2% (inactive)
12 | COc1cccc(CNC(=O)C2CCCN(c3ncnc4c3nc3n4CCCCC3)C2)c1 (configuration not stated) | -55.9% (inactive)
13 | CCCCSc1nc2ccccc2[nH]1 | 11.7% (inactive)
14 | Cn1cc(CNC(=O)c2ccc(OC3CCN(Cc4ccccn4)CC3)cc2)cn1 | 69% (active)
15 | Cn1c(-c2ccc(F)cc2)cnc1SCC(=O)NNC(=O)Cc1ccccc1 | 10.2% (inactive)
16 | O=C(COc1ccc(Cl)cc1Cl)NCCCNC(=O)c1cnccn1 | 44.9% (inactive)
17 | Cn1c(SCC(=O)N2CCCC2)nnc1-c1cccs1 | 67.9% (active)
18 | O=C(CSc1nnnn1C1CCCC1)N1CCCCC1 | 30.7% (inactive)
19 | Cn1c(-c2sc3cc(C(F)(F)F)cnc3c2-c2ccccc2)n[nH]c1=S | 96.2% (active)

Row | SMILES | inhibition
20 | O=C(CSc1nnc2scc(-c3ccc(F)cc3)n12)NCc1ccco1 | 67.4% (active)
21 | COc1ccc(OC)c(NC(=O)CN(C)CCOc2ccc(Br)cc2)c1 | -11.8% (inactive)
22 | O=C(Nc1ccncc1)c1ccc([N+](=O)[O-])cc1Cl | 15.6% (inactive)
23 | O=C(NCCOc1cccnc1)c1ccc(OC2CCN(Cc3ccccn3)CC2)cc1 | 13.7% (inactive)
24 | c1nnc2c3c4c(sc3ncn12)CCC4 | 0.9% (inactive)
25 | O=C(Nc1cn(-c2ccccc2)nc1-c1ccccc1)c1ccccc1 | -2.5% (inactive)
26 | COc1cccc2cc(C(N)=O)/c(=N\NC(=O)c3ccccc3)oc12 | 43.7% (inactive)
27 | COc1ccc(S(=O)(=O)N2CCOC2CNC(=O)C(=O)NCc2ccncc2)cc1C (configuration not stated) | 19.8% (inactive)
28 | COc1ccc(-n2c(-c3ccc(OC)c(OC)c3)n[nH]c2=S)cc1 | -135% (inactive)
29 | COc1ccc(C(=O)NNC(=S)NC(=O)c2ccccc2)cc1 | 19.1% (inactive)
30 | CCc1nnc(NC(=O)CSCc2cc(=O)n3cc(C)sc3n2)s1 | 6.8% (inactive)
31 | CCOc1ccc(NC(=O)C(C)N2C(=O)c3ccccc3C2=O)cc1 (configuration not stated) | 24.3% (inactive)
32 | CCS(=O)(=O)NCCc1ccc(OC)c(OC)c1 | -2.4% (inactive)
33 | CSCCC(NC(=O)COc1ccccc1)C(=O)OCC(=O)c1cc2ccccc2o1 (configuration not stated) | 0.2% (inactive)
34 | Cc1cc(C)n2nc(SCC(N)=O)nc2n1 | 35.9% (inactive)
35 | Cc1nn(CCCC(=O)NCc2ccccc2Cl)c(=O)c2nccn12 | 35.7% (inactive)
36 | CCn1c(SCC(=O)NCc2ccco2)nnc1-c1ccc(N)cc1 | 42.7% (inactive)
37 | CC(C)(C)SCCSC1=CC(=O)CC(c2ccccc2)C1 (configuration not stated) | 14.1% (inactive)
38 | Oc1ccc(C2Nc3cccc4cccc(c34)N2)cc1 | 14.1% (inactive)

Row | SMILES | inhibition
39 | O=C(N/N=C/c1ccc(Cl)c(Cl)c1)c1ccc2nc[nH]c2c1 | 29.8% (inactive)
40 | C=CCn1c(SCc2cc(C(=O)OC)c(C)o2)nnc1-c1ccncc1 | 86.5% (active)
41 | CCC(NC(=O)c1cc(COc2ccc(F)c(F)c2)on1)c1ccncc1 (configuration not stated) | 21.8% (inactive)
42 | CC(=O)Nc1ccc(NC(=O)C2CCCN2S(=O)(=O)c2cccc(C(F)(F)F)c2)cc1 (configuration not stated) | 24% (inactive)
43 | O=C(CNC(=O)c1ccccc1)NCC(=O)OCc1ccc(Cl)cc1 | 62.3% (active)
44 | CCCc1ccc(OCCNC(=O)c2ccco2)cc1 | 41.8% (inactive)
45 | NC(=O)c1c(NC(=O)CSc2nc(N)cc(=O)[nH]2)sc2c1CCCC2 | 12.9% (inactive)
46 | O=C(Nc1ccccc1)N1CCN(C(=O)Nc2ccccc2)CC1 | 15.9% (inactive)
47 | CCOC(=O)CNC(=O)CSc1nnc(-c2cccc(OC)c2)n1CC | 47.2% (inactive)
48 | CCOc1ccc(OCc2cccc(C(=O)N(CC)CC)c2)cc1 | -26.2% (inactive)
49 | CCc1ccc(-c2cc3c(=O)n(CC(=O)NCCCN4CCN(Cc5ccccc5)CC4)nc(C)n3n2)cc1 | 26.1% (inactive)
50 | COc1ccc(OC)c(CNC(=O)Cn2nc(C)c3c(C)n(-c4ccc(C)cc4)nc3c2=O)c1 | 24% (inactive)
51 | COc1ccc(S(=O)(=O)NCC(=O)NC2CC2)cc1OC | 27.6% (inactive)
52 | O=C(O)c1ccccc1CSc1nc2ccccc2s1 | -3.9% (inactive)
53 | N#CCSc1nc2ccc(N3CCOCC3)cc2c(=O)n1CCc1ccccc1 | 81.7% (active)
54 | COc1ccccc1N1CC(C(=O)Nc2nnc(SCC(=O)NC(C)C)s2)CC1=O (configuration not stated) | -84.3% (inactive)
55 | CCC(C)(C)NC(=O)CN(C(=O)CCC(=O)Nc1nccs1)c1ccc2c(c1)OCO2 | 28% (inactive)
56 | CCOc1cccc(C(=O)Nc2nnc(-c3cccs3)s2)c1 | 8.6% (inactive)
57 | Cc1ccc(S(=O)(=O)C(C#N)c2nc3ccccc3nc2N2CCCC2)cc1C (configuration not stated) | 95.8% (active)
